Screening results (PubChem)
Compounds with a hit are over-represented: about 3.1% of the library has one in this group of screens.
SKOV3 invasion: blocks SKOV3ip1 adhesion and invasion in omental model; SKOV3ip1-GFP adhesion/invasion on 3D omental model, fluorescence; Potency, µM (doses to about 45.8 µM), without a hit: at the highest dose activity change, negative = inhibition, actives largely listed as inhibitors; 46,000 compounds, 0.1% hits; AID 1963576;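 note: potency is the fitted concentration of half-maximal effect; plate controls were DMSO wells for no effect and tomatine positive control wells for full effect; nearly all actives have a fitted effect of over 65% in size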
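qHTS, 4-pt dose (0.36-46 umol/L); SKOV3ip1-GFP, 1,200 cells/well, no FBS; primary omental fibroblast/mesothelial co-culture 48 h pre-grown; 2 h RT + 16 h 37 C; PBS wash, 4% PFA; GFP count 488/509 nm.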
p53null 39C tox: selectivity test: cytotoxicity in p53 null cells, nonpermissive temperature. H1299 p53-null (neo) cells, 39C, ATPlite viability, 24 h. Potency, µM (top dose mostly 46.1 µM), without a hit: at the highest dose activity, negative = cell killing, hits mostly cytotoxic. 55,000 compounds, 0.97% hits. AID 904;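 note: potency is the fitted concentration of half-maximal effect; 0% = DMSO only and -100% = full killing by 100 µM tamoxifen; nearly all actives have a fitted effect of over 50% in size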
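ATP-luminescence viability readout (ATPlite, 20 min RT) after 24 hr compound treatment at 39C of H1299-neo or H1299-p53A138V cells; titration up to 46 uM; normalized to DMSO and 100 uM tamoxifen; Hill-fit AC50.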
PMP22 txn: PMP22 gene transcription modulation; 43,000 compounds, 2% hits; Potency, µM (top dose mostly 57.5 µM), for the others: at the top dose activity change, negative = inhibition, hits mostly inhibitors; S16 Pmp22-F2sN Schwann cells, FLuc/NLuc coincidence luminescence, 24 h; active = clear falling dose curves in both reporters; inconclusive = both reporters move, but less clearly or upward; inactive = either reporter flat; the % is the NLuc reporter signal; note: potency is the fitted concentration of half-maximal effect; % is set by controls: 0 for no effect and ±100 for the full control effect
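Rat S16 Pmp22-F2sN cells, 500-1,000/well in phenol red-free DMEM + 10% FBS, compound-treated 24 h (37C, 5% CO2). Luminescence: FLuc read, Stop&Glo added, NLuc read.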
p53null 32C kill: selectivity test: cytotoxicity in p53 null cells, permissive temperature; 55,000 compounds, 0.62% hits; Potency, µM (titrated, usually from 46.1 µM), inactives show at the top dose activity change, negative = cytotoxicity, most hits filed as cytotoxic; H1299-neo p53 null cells, ATP luminescence, 24 h, 32C;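 note: potency is the fitted concentration of half-maximal effect; 0% = DMSO only and -100% = full killing by 100 µM tamoxifen; nearly all actives have a fitted effect of over 55% in size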
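ATP-content luminescence in p53-null H1299-neo cells after 24 h compound exposure (up to 46 uM) at 32C permissive temperature; 0% and 100% killing set by DMSO and 100 uM tamoxifen; Hill-equation AC50.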
S16 F2sN tox: S16 Schwann cell cytotoxicity; S16 Pmp22-F2sN Schwann cells (luciferase reporters placed in the Pmp22 gene) viability, CellTiter-Glo, 24 h; Potency, µM (doses to about 57.5 µM), inactives show top-dose activity change, negative = cytotoxicity, most hits filed as cytotoxic; 43,000 compounds, 0.48% hits; AID 1508642; note: potency is the fitted concentration of half-maximal effect; % is set by controls: 0 for no effect and ±100 for the full control effect; nearly all actives have a fitted effect of over 65% in size
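Luminescence from CellTiter-Glo, read by CCD camera after a 15 min room-temperature incubation, served as the viability signal. Reporter Schwann cells (S16 Pmp22-F2sN) had been treated with pin-transferred compounds for 24 h at 37C.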
pS6 MEF inh: mTORC1 pathway inhibition measured by phospho-rpS6; Tsc2-/- p53-/- MEF, phospho-rpS6 immunofluorescence/PI, 24 h; Potency, µM (highest dose often 38.3 µM), for inactives: at the top dose activity change, negative = inhibition, hits mostly inhibitors; 44,000 compounds, 0.78% hits; AID 493208;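 note: potency is the fitted concentration of half-maximal effect; plate controls were DMSO for no effect and rapamycin for full effect; nearly all actives have a fitted effect of over 50% in size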
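Tsc2-/-, p53-/- mouse embryonic fibroblasts (empty-vector line) exposed to compound 24 hrs at 37 C, fixed, immunostained for phospho-rpS6 and counterstained with propidium iodide. Acumen laser scanning gives % positive cells from Alexa 488/PI ratio, thresholded using 7.5 nM rapamycin; PI count gives viability.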
NLuc saturating: inhibits NanoLuc at saturating substrate, PMP22 counter-screen. Potency, µM (doses to about 57.5 µM), inactives show at the top dose activity change, negative = inhibition, usual class: inhibitors. 690 compounds, 4% hits. Secreted NLuc enzyme (filtered S16 cell medium), Nano-Glo luminescence. shares compounds with PMP22 txn; note: potency is the fitted concentration of half-maximal effect; % is set by controls: 0 for no effect and ±100 for the full control effect
NLuc Km ctr: counter-screen for PMP22 expression modulators: NanoLuc inhibition at Km; 690 compounds, 5% hits; shares compounds with PMP22 txn; secreted NLuc enzyme, coelenterazine luminescence, Km conditions; Potency, µM (top dose mostly 57.5 µM), for inactives: at the top dose activity change, negative = inhibition, most hits filed as inhibitors; note: potency is the fitted concentration of half-maximal effect; % is set by controls: 0 for no effect and ±100 for the full control effect
FLuc ctr PMP22: counter-screen for PMP22 expression modulators: firefly luciferase inhibition. 690 tested, under 10 active. Potency, µM (titrated, usually from 57.5 µM), without a hit: at the top dose activity, negative = inhibition, actives largely listed as inhibitors. shares compounds with PMP22 txn. purified P. pyralis FLuc, luminescence, 10 min; note: % of control where 0% means no effect
Target sequence (P08659 whole entry, looked up): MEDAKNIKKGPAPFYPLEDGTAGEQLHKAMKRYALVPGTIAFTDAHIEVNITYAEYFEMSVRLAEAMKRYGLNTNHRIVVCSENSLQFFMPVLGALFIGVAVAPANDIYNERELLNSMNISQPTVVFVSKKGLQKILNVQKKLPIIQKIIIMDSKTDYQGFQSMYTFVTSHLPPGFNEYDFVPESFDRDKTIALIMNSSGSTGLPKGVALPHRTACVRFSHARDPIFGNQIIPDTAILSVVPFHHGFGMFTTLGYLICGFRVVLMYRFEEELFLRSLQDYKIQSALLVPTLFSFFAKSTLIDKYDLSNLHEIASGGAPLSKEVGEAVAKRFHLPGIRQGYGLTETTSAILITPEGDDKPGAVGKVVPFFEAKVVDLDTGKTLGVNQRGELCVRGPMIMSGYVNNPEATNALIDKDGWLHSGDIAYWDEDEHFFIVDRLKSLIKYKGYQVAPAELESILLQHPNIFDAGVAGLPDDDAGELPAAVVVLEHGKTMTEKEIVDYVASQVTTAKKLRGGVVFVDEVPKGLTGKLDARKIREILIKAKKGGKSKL
S16 F2sN tox cnf: S16 Schwann cell cytotoxicity, confirmatory; shares compounds with PMP22 txn; 690 compounds, 7% hits; Potency, µM (highest dose often 57.5 µM), inactives show at the top dose activity change, negative = viability loss, hits mostly cytotoxic; S16 Schwann cells viability, CellTiter-Glo ATP luminescence, 24 h; note: potency is the fitted concentration of half-maximal effect; % is set by controls: 0 for no effect and ±100 for the full control effect
PMP22 txn cnf: confirmation of modulators of PMP22 gene transcription in S16 cells. S16 Schwann cells Pmp22-F2sN, dual luciferase, 24 h. shares compounds with PMP22 txn. 690 compounds, 22% hits. Potency, µM (series often up to 57.5 µM), for inactives: top-dose activity change, negative = inhibition, usual class: inhibitors; active = clear falling dose curves in both reporters; inconclusive = both reporters move, but less clearly or upward; inactive = either reporter flat; the % is the FLuc reporter signal; note: potency is the fitted concentration of half-maximal effect
* marks the source's active call; other numbers are inactive results; i = inactive; u = inconclusive; x = no result shown. Unless noted, calls come from the whole dose curve; as a rule, active = well fitted curve in the direction sought with a large enough effect; inconclusive = small, poorly fitted or top-dose-only effect, or another doubt; inactive = no such curve, though single readings can be large; an effect the other way counts as inactive or inconclusive.

SMILES	SKOV3 invasion	p53null 39C tox	PMP22 txn	p53null 32C kill	S16 F2sN tox	pS6 MEF inh	NLuc saturating	NLuc Km ctr	FLuc ctr PMP22	S16 F2sN tox cnf	PMP22 txn cnf
O=C(c1ccc(F)c(F)c1Nc1ccc(I)cc1F)N1CC(O)([C@H]2CCCCN2)C1	-15.1%	x	x	x	x	x	x	x	x	x	x
COc1ccc(N2C(=O)CSC23C(=O)N(Cc2cccc(C(F)(F)F)c2)c2ccccc23)cc1 (stereo unspecified)	-13.6%	59.3%	u	16.6%	-19.6%	-5.2%	x	x	x	x	x
Cc1cccc(CCn2c(=O)c3ccccc3n(CC(=O)Nc3ccccc3F)c2=O)c1	i	9.0%	16µM*	-14.6%	24.7%	-18.7%	-1.6%	4.0%	2.5%	-8.0%	-21.7%
CCc1ccc(NCc2cc3cc(OC)c(OC)cc3n(CC(=O)Nc3cc(C)ccc3C)c2=O)cc1	i	-15.2%	11.3µM*	6.8%	8.4%	1.8%	-10.7%	8.7%	-1.1%	-10.0%	u
CCOc1ccc2nc(NC(=O)c3nc(SC(C)C)ncc3Cl)sc2c1	i	-28.7%	17.8µM*	-12.6%	u	-2.3%	-6.0%	-3.0%	-11.8%	-21.1%	u
N#Cc1ccc(COC[C@H]2O[C@@H](n3c(NCc4ccc(Cl)c(Cl)c4)nc4c(N)ncnc43)[C@@H](O)[C@@H]2O)cc1	-19.8%	x	x	x	x	x	x	x	x	x	x
Cc1ccc(-n2ncc3c(NC4CCCCC4)ncnc32)cc1C	29.1%	-4.0%	-8.6%	-16.2%	11.3%	10.2%	x	x	x	x	x
CC(=O)Nc1cccc(-n2c(=O)n(C3CC3)c(=O)c3c(Nc4ccc(I)cc4F)n(C)c(=O)c(C)c32)c1	11.1%	x	x	x	x	x	x	x	x	x	x
Cc1cccc(/C=C(\C#N)c2nc3ccccc3c(=O)[nH]2)c1	10.6%	-9.3%	11.2µM*	0.8%	0.3%	-2.7%	u	u	-4.5%	u	5.5%
O=C(NCC(c1ccco1)S(=O)(=O)c1cccs1)c1ccc(Cl)cc1 (stereo unspecified)	8.3%	3.2%	-24.2%	5.1%	-10.0%	0.2%	x	x	x	x	x
Cc1ccccc1Cn1c(=O)n(CC2CCC(C(=O)N3CCOCC3)CC2)c(=O)c2sccc21 (stereo unspecified)	4.1%	2.9%	11.9µM*	6.2%	-8.4%	-0.1%	-8.3%	5.6%	1.9%	-2.2%	-24.4%
Cc1ccc(-c2[nH]c3ccccc3c2SCCNC(=O)c2ccc(S(=O)(=O)N(C)C)cc2)cc1	19.9%	4.4%	u	19.8%	u	-12.2%	x	x	x	x	x
COc1cc(C(=O)Nc2c(C(=O)Nc3ccccc3F)oc3ccccc23)cc(OC)c1OC	i	-11.8%	16.8µM*	4.1%	1.4%	-8.4%	-2.8%	-3.8%	u	-2.1%	u
COc1ccc(N2CCN(c3ncnc4c3cnn4C)CC2)cc1	1.5%	2.2%	u	4.8%	-19.2%	7.8%	x	x	x	x	x
C[C@@H](N)c1ccc(C(=O)Nc2ccnc3[nH]ccc23)cc1	-11.1%	x	x	x	x	x	x	x	x	x	x
CCOc1ccccc1NC(=O)C(=O)NCCc1sc(-c2cccc(F)c2)nc1C	9.9%	-5.5%	u	-2.2%	21.7%	2.4%	-14.6%	-1.0%	-1.3%	6.9%	u
CCOC(=O)N1CCN(Cc2nc3cc(NC(=O)c4ccc([N+](=O)[O-])cc4)ccc3n2C(C)C)CC1	-5.6%	3.6%	14.2µM*	-15.2%	-24.8%	u	u	19.3µM*	-6.5%	u	u
O=C(NCCCN1CCN(c2ccc(F)cc2)CC1)c1ccc2nc(Cc3ccccc3)oc2c1	-17.2%	-6.9%	15.8µM*	2.7%	-9.9%	-3.9%	-17.5%	3.3%	0.4%	-12.7%	u
Cc1cc(C)c(NC(=O)Cn2c(=O)n(Cc3ccc(C(=O)NCc4ccc5c(c4)OCO5)cc3)c(=O)c3ccccc32)c(C)c1	-7.4%	u	11.2µM*	-11.9%	u	5.21µM*	-5.9%	4.3%	1.9%	27.3µM*	8.85µM*
CCCCNC(=O)c1ccc(-c2nc(CS(=O)(=O)c3ccc(C)cc3)c(C)o2)cc1	0.3%	-16.3%	u	11.5%	-3.5%	-6.4%	x	x	x	x	x
COc1ccc(OCc2ccc(-c3nc(C#N)c(N4CCC(C)CC4)o3)o2)cc1	-3.6%	16.2%	6.7µM*	0.5%	-2.5%	-1.7%	-9.7%	0.0%	-0.2%	8.4%	-3.1%
CN(C)c1ccc(-c2nc3ncc(Cl)c(N4CCN(CC(=O)Nc5nccs5)CC4)c3[nH]2)cc1	14.4%	x	x	x	x	x	x	x	x	x	x
COc1ccc2nc(NC(=O)c3nc(SCc4cccc(C)c4)ncc3Cl)sc2c1	i	-19.7%	10µM*	1.1%	3.7%	3.5%	-8.7%	4.6%	5.4%	u	u
COc1ccc(NC(=O)CSc2c3c(nc4ccc(Cl)cc24)CCCC3)cc1Cl	-11.7%	21.2%	18.9µM*	12.2%	u	1.3%	u	u	5.8%	u	u
C[C@@H]1[C@H](C)CC[C@]2(C(=O)O)CC[C@]3(C)C(=CC[C@@H]4[C@@]5(C)C[C@@H](O)[C@H](O)[C@@](C)(CO)[C@H]5CC[C@]43C)[C@@H]12	-3.8%	x	x	x	x	x	x	x	x	x	x
CCCN1C(C(=O)c2ccccc2)=C(OC(=O)c2ccc(OC)cc2)c2ccccc2S1(=O)=O	i	-19.7%	u	-17.2%	-14.9%	1.1%	x	x	x	x	x
